Where a chain is given by its changes, count along the chain named.
How the values were obtained:
Assay in all cases: PBM; 200 nM protein, PBS
Details in all cases: dsDNA, one strand shown
[1] = target: HOXB9 (Homo sapiens, UniProt P17482 171-250, T197M)
[2] = target: HOXB9 (Homo sapiens, UniProt P17482 171-250)
[3] = target: HOXB9 (Homo sapiens, UniProt P17482 171-250, R186Q)
[4] = target: T1, SIX6 (Homo sapiens, UniProt O95475 114-200, L167I)
T1 sequence: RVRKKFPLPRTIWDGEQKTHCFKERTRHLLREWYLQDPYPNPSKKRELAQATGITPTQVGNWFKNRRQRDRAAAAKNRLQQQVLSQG

[5] = target: T2, SIX6 (Homo sapiens, UniProt O95475 114-200, L143V)
T2 sequence: T1 sequence with L30V, I54L

[6] = target: T3, SIX6 (Homo sapiens, UniProt O95475 114-200, H141N)
T3 sequence: T1 sequence with H28N, I54L

[7] = target: T4, SIX6 (Homo sapiens, UniProt O95475 114-200, T165P)
T4 sequence: T1 sequence with T52P, I54L

[8] = target: T5, SIX6 (Homo sapiens, UniProt O95475 114-200, L167M)
T5 sequence: T1 sequence with I54M

[9] = target: T6, SIX6 (Homo sapiens, UniProt O95475 114-200, L143M)
T6 sequence: T1 sequence with L30M, I54L

[10] = target: T7, SIX6 (Homo sapiens, UniProt O95475 114-200, L143I)
T7 sequence: T1 sequence with L30I, I54L

[11] = target: T8, SIX6 (Homo sapiens, UniProt O95475 114-200, T165G)
T8 sequence: T1 sequence with T52G, I54L

[12] = target: T9, SIX6 (Homo sapiens, UniProt O95475 114-200, T139Q)
T9 sequence: T1 sequence with T26Q, I54L

[13] = target: T10, SIX6 (Homo sapiens, UniProt O95475 114-200, T165A)
T10 sequence: T1 sequence with T52A, I54L

[14] = target: T11, SIX6 (Homo sapiens, UniProt O95475 114-200, L167V)
T11 sequence: T1 sequence with I54V

[15] = target: T12, SIX6 (Homo sapiens, UniProt O95475 114-200)
T12 sequence: T1 sequence with I54L

[16] = target: T13, SIX6 (Homo sapiens, UniProt O95475 114-200, T165I)
T13 sequence: T1 sequence with T52I, I54L

[17] = target: HOXA2 (Homo sapiens, UniProt O43364 129-215, R185T)
[18] = target: HOXA2 (Homo sapiens, UniProt O43364 129-215, R185K)
[19] = target: HOXA2 (Homo sapiens, UniProt O43364 129-215, Y150S)
[20] = target: HOXA2 (Homo sapiens, UniProt O43364 129-215)
Chain of HOXA2 (Homo sapiens, UniProt O43364 129-215) (O43364 129-215): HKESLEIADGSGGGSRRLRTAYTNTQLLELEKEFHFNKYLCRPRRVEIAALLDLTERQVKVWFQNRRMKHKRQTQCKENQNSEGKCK

Chain of HOXB9 (Homo sapiens, UniProt P17482 171-250, T197M) (P17482 171-250 T197M): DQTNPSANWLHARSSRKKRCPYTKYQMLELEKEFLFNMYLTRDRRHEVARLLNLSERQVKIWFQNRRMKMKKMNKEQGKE
Chain of HOXB9 (Homo sapiens, UniProt P17482 171-250, R186Q) (P17482 171-250 R186Q): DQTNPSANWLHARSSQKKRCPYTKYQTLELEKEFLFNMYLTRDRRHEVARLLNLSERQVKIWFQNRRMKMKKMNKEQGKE
Chain of HOXB9 (Homo sapiens, UniProt P17482 171-250) (P17482 171-250): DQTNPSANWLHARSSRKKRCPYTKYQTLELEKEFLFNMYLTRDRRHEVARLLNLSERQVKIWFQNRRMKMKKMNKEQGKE
Chain of HOXA2 (Homo sapiens, UniProt O43364 129-215, R185K) (O43364 129-215 R185K): as the sequence (O43364 129-215) above, with R57K counted along it
Chain of HOXA2 (Homo sapiens, UniProt O43364 129-215, Y150S) (O43364 129-215 Y150S): as the sequence (O43364 129-215) above, with Y22S counted along it
Chain of HOXA2 (Homo sapiens, UniProt O43364 129-215, R185T) (O43364 129-215 R185T): as the sequence (O43364 129-215) above, with R57T counted along it

Sequence: GCCTCCGC
- binding signal [1]: 8.43 upbm affinity estimate (log intensity, higher = more binding, comparable within an allelic series)
- binding signal [2]: 8.05 upbm affinity estimate (log intensity, higher = more binding, comparable within an allelic series)
- binding signal [3]: 8.16 upbm affinity estimate (log intensity, higher = more binding, comparable within an allelic series)

Sequence: GCCACTCC
- binding signal [1]: 8.73 upbm affinity estimate (log intensity, higher = more binding, comparable within an allelic series)
- binding signal [2]: 8.79 upbm affinity estimate (log intensity, higher = more binding, comparable within an allelic series)
- binding signal [3]: 8.8 upbm affinity estimate (log intensity, higher = more binding, comparable within an allelic series)

Sequence: GTGGCGGA
- binding signal [1]: 8.44 upbm affinity estimate (log intensity, higher = more binding, comparable within an allelic series)
- binding signal [2]: 8.58 upbm affinity estimate (log intensity, higher = more binding, comparable within an allelic series)
- binding signal [3]: 8.61 upbm affinity estimate (log intensity, higher = more binding, comparable within an allelic series)

Sequence: AGACGCGG
- binding signal [1]: 8.63 upbm affinity estimate (log intensity, higher = more binding, comparable within an allelic series)
- binding signal [2]: 8.58 upbm affinity estimate (log intensity, higher = more binding, comparable within an allelic series)
- binding signal [3]: 8.55 upbm affinity estimate (log intensity, higher = more binding, comparable within an allelic series)

Sequence: AGGAACCC
- binding signal [1]: 8.41 upbm affinity estimate (log intensity, higher = more binding, comparable within an allelic series)
- binding signal [2]: 8.22 upbm affinity estimate (log intensity, higher = more binding, comparable within an allelic series)
- binding signal [3]: 8.24 upbm affinity estimate (log intensity, higher = more binding, comparable within an allelic series)

Sequence: CGTCCGAC
- binding signal [1]: 8.56 upbm affinity estimate (log intensity, higher = more binding, comparable within an allelic series)
- binding signal [2]: 8.39 upbm affinity estimate (log intensity, higher = more binding, comparable within an allelic series)
- binding signal [3]: 8.45 upbm affinity estimate (log intensity, higher = more binding, comparable within an allelic series)

Sequence: CAGATCGG
- binding signal [1]: 8.72 upbm affinity estimate (log intensity, higher = more binding, comparable within an allelic series)
- binding signal [2]: 8.44 upbm affinity estimate (log intensity, higher = more binding, comparable within an allelic series)
- binding signal [3]: 8.55 upbm affinity estimate (log intensity, higher = more binding, comparable within an allelic series)

Sequence: CGAAGGAC
- binding signal [1]: 8.68 upbm affinity estimate (log intensity, higher = more binding, comparable within an allelic series)
- binding signal [2]: 8.57 upbm affinity estimate (log intensity, higher = more binding, comparable within an allelic series)
- binding signal [3]: 8.58 upbm affinity estimate (log intensity, higher = more binding, comparable within an allelic series)

Sequence: CAGGGGCC
- binding signal [1]: 8.21 upbm affinity estimate (log intensity, higher = more binding, comparable within an allelic series)
- binding signal [2]: 8.25 upbm affinity estimate (log intensity, higher = more binding, comparable within an allelic series)
- binding signal [3]: 8.25 upbm affinity estimate (log intensity, higher = more binding, comparable within an allelic series)

Sequence: GGCGCAGA
- binding signal [1]: 8.52 upbm affinity estimate (log intensity, higher = more binding, comparable within an allelic series)
- binding signal [2]: 8.62 upbm affinity estimate (log intensity, higher = more binding, comparable within an allelic series)
- binding signal [3]: 8.63 upbm affinity estimate (log intensity, higher = more binding, comparable within an allelic series)

Sequence: GCACCGCC
- binding signal [1]: 8.24 upbm affinity estimate (log intensity, higher = more binding, comparable within an allelic series)
- binding signal [2]: 8.35 upbm affinity estimate (log intensity, higher = more binding, comparable within an allelic series)
- binding signal [3]: 8.25 upbm affinity estimate (log intensity, higher = more binding, comparable within an allelic series)

Sequence: CCCGTCTC
- binding signal [1]: 8.46 upbm affinity estimate (log intensity, higher = more binding, comparable within an allelic series)
- binding signal [2]: 8.32 upbm affinity estimate (log intensity, higher = more binding, comparable within an allelic series)
- binding signal [3]: 8.4 upbm affinity estimate (log intensity, higher = more binding, comparable within an allelic series)

Sequence: CCGATCGG
- binding signal [1]: 8.51 upbm affinity estimate (log intensity, higher = more binding, comparable within an allelic series)
- binding signal [2]: 8.53 upbm affinity estimate (log intensity, higher = more binding, comparable within an allelic series)
- binding signal [3]: 8.57 upbm affinity estimate (log intensity, higher = more binding, comparable within an allelic series)

Sequence: CGTGGCTC
- binding signal [1]: 8.5 upbm affinity estimate (log intensity, higher = more binding, comparable within an allelic series)
- binding signal [2]: 8.18 upbm affinity estimate (log intensity, higher = more binding, comparable within an allelic series)
- binding signal [3]: 8.26 upbm affinity estimate (log intensity, higher = more binding, comparable within an allelic series)

Sequence: GCGGGTGA
- binding signal [1]: 8.59 upbm affinity estimate (log intensity, higher = more binding, comparable within an allelic series)
- binding signal [2]: 8.45 upbm affinity estimate (log intensity, higher = more binding, comparable within an allelic series)
- binding signal [3]: 8.62 upbm affinity estimate (log intensity, higher = more binding, comparable within an allelic series)

Sequence: GGAGCTAC
- binding signal [1]: 8.61 upbm affinity estimate (log intensity, higher = more binding, comparable within an allelic series)
- binding signal [2]: 8.26 upbm affinity estimate (log intensity, higher = more binding, comparable within an allelic series)
- binding signal [3]: 8.53 upbm affinity estimate (log intensity, higher = more binding, comparable within an allelic series)

Sequence: AGCGCGCC
- binding signal [1]: 8.57 upbm affinity estimate (log intensity, higher = more binding, comparable within an allelic series)
- binding signal [2]: 8.53 upbm affinity estimate (log intensity, higher = more binding, comparable within an allelic series)
- binding signal [3]: 8.54 upbm affinity estimate (log intensity, higher = more binding, comparable within an allelic series)

Sequence: AGGGCGTG
- binding signal [1]: 8.57 upbm affinity estimate (log intensity, higher = more binding, comparable within an allelic series)
- binding signal [2]: 8.4 upbm affinity estimate (log intensity, higher = more binding, comparable within an allelic series)
- binding signal [3]: 8.53 upbm affinity estimate (log intensity, higher = more binding, comparable within an allelic series)

Sequence: GGCGGACC
- binding signal [4]: 8.97 upbm affinity estimate (log intensity, higher = more binding, comparable within an allelic series)
- binding signal [5]: 8.88 upbm affinity estimate (log intensity, higher = more binding, comparable within an allelic series)
- binding signal [6]: 9.01 upbm affinity estimate (log intensity, higher = more binding, comparable within an allelic series)
- binding signal [7]: 8.96 upbm affinity estimate (log intensity, higher = more binding, comparable within an allelic series)
- binding signal [8]: 8.9 upbm affinity estimate (log intensity, higher = more binding, comparable within an allelic series)
- binding signal [9]: 8.83 upbm affinity estimate (log intensity, higher = more binding, comparable within an allelic series)
- binding signal [10]: 8.88 upbm affinity estimate (log intensity, higher = more binding, comparable within an allelic series)
- binding signal [11]: 8.99 upbm affinity estimate (log intensity, higher = more binding, comparable within an allelic series)
- binding signal [12]: 8.91 upbm affinity estimate (log intensity, higher = more binding, comparable within an allelic series)
- binding signal [13]: 8.99 upbm affinity estimate (log intensity, higher = more binding, comparable within an allelic series)
- binding signal [14]: 8.82 upbm affinity estimate (log intensity, higher = more binding, comparable within an allelic series)
- binding signal [15]: 8.92 upbm affinity estimate (log intensity, higher = more binding, comparable within an allelic series)
- binding signal [16]: 8.89 upbm affinity estimate (log intensity, higher = more binding, comparable within an allelic series)

Sequence: CCCCGGGG
- binding signal [4]: 9.12 upbm affinity estimate (log intensity, higher = more binding, comparable within an allelic series)
- binding signal [5]: 8.92 upbm affinity estimate (log intensity, higher = more binding, comparable within an allelic series)
- binding signal [6]: 9.16 upbm affinity estimate (log intensity, higher = more binding, comparable within an allelic series)
- binding signal [7]: 8.88 upbm affinity estimate (log intensity, higher = more binding, comparable within an allelic series)
- binding signal [8]: 9.05 upbm affinity estimate (log intensity, higher = more binding, comparable within an allelic series)
- binding signal [9]: 9.06 upbm affinity estimate (log intensity, higher = more binding, comparable within an allelic series)
- binding signal [10]: 8.94 upbm affinity estimate (log intensity, higher = more binding, comparable within an allelic series)
- binding signal [11]: 9.11 upbm affinity estimate (log intensity, higher = more binding, comparable within an allelic series)
- binding signal [17]: 6.97 upbm affinity estimate (log intensity, higher = more binding, comparable within an allelic series)
- binding signal [12]: 9.14 upbm affinity estimate (log intensity, higher = more binding, comparable within an allelic series)
- binding signal [13]: 9.14 upbm affinity estimate (log intensity, higher = more binding, comparable within an allelic series)
- binding signal [18]: 10.1 upbm affinity estimate (log intensity, higher = more binding, comparable within an allelic series)
- binding signal [14]: 9.05 upbm affinity estimate (log intensity, higher = more binding, comparable within an allelic series)
- binding signal [15]: 9.11 upbm affinity estimate (log intensity, higher = more binding, comparable within an allelic series)
- binding signal [16]: 9.08 upbm affinity estimate (log intensity, higher = more binding, comparable within an allelic series)
- binding signal [19]: 10.4 upbm affinity estimate (log intensity, higher = more binding, comparable within an allelic series)
- binding signal [20]: 7.1 upbm affinity estimate (log intensity, higher = more binding, comparable within an allelic series)
